# Values joined by “and” are separate entries in the source; they are usually repeats but may differ in a detail not shown here. Identical values can stand only once. In all, about 5,500 compounds went through this assay and about 2,000 (36%) were called active. Inconclusive results (about 18%) are left out. Rule as the data show it: active = normalized growth mostly below about 0.91 (no sharp cut-off); inconclusive = no clear call, values can overlap the other calls; inactive = mostly above about 0.92. The list shows a part of the results. Some structures have more than one record in an assay (separate samples or runs), and their calls can disagree.
# Assay: chemical genetic growth profiling, strain panel (AID 1159580);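 also: tested at 20 µM; growth read once vehicle control cultures reached saturation at 30 °C; 1 = growth at the plate median or of vehicle wells; lower values mean less growth of the strain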
# Conditions: growth OD
smiles,measurement,setting,value
COc1ccccc1N1CCNCC1,normalized growth,"S. cerevisiae deletion strains, locus YKL085W, strain MDH1, stronger effect = lower value",1.04 (inactive)
same,normalized growth,"S. cerevisiae deletion strains, locus YKL190W, strain CNB1, stronger effect = lower value",0.994 (inactive)
same,normalized growth,"S. cerevisiae deletion strains, locus YKR001C, strain vps1, stronger effect = lower value",1.04 (inactive)
same,normalized growth,"S. cerevisiae deletion strains, locus YLR039C, strain RIC1, stronger effect = lower value",1.05 (inactive)
same,normalized growth,"S. cerevisiae deletion strains, locus YLR058C, strain SHM2, stronger effect = lower value",1.01 (inactive)
same,normalized growth,"S. cerevisiae deletion strains, locus YLR102C, strain apc9, stronger effect = lower value",1.04 (inactive)
same,normalized growth,"S. cerevisiae deletion strains, locus YLR262C, strain YPT6, stronger effect = lower value",1.06 (inactive)
same,normalized growth,"S. cerevisiae deletion strains, locus YLR268W, strain sec22, stronger effect = lower value",1.02 (inactive)
same,normalized growth,"S. cerevisiae deletion strains, locus YLR330W, strain CHS5, stronger effect = lower value",1 (inactive)
same,normalized growth,"S. cerevisiae deletion strains, locus YLR342W, strain FKS1 (second series), stronger effect = lower value",1.01 (inactive)
same,normalized growth,"S. cerevisiae deletion strains, locus YLR371W, strain rom2, stronger effect = lower value",1.03 (inactive)
same,normalized growth,"S. cerevisiae deletion strains, locus YLR418C, strain cdc73, stronger effect = lower value",1.04 (inactive)
same,normalized growth,"S. cerevisiae deletion strains, locus YML016C, strain PPZ1, stronger effect = lower value",1.01 (inactive)
same,normalized growth,"S. cerevisiae deletion strains, locus YML032C, strain rad52, stronger effect = lower value",1.03 (inactive)
same,normalized growth,"S. cerevisiae deletion strains, locus YML124C, strain tub3, stronger effect = lower value",1.02 (inactive)
same,normalized growth,"S. cerevisiae deletion strains, locus YMR078C, strain ctf18, stronger effect = lower value",1.04 (inactive)
same,normalized growth,"S. cerevisiae deletion strains, locus YMR223W, strain ubp8, stronger effect = lower value",1.03 (inactive)
same,normalized growth,"S. cerevisiae deletion strains, locus YMR263W, strain SAP30, stronger effect = lower value",0.997 (inactive) and 0.985 (inactive)
same,normalized growth,"S. cerevisiae deletion strains, locus YMR307W, strain GAS1, stronger effect = lower value",0.992 (inactive) and 1 (inactive)
same,normalized growth,"S. cerevisiae deletion strains, locus YNL067W, strain RPL9B, stronger effect = lower value",1 (inactive)
same,normalized growth,"S. cerevisiae deletion strains, locus YNL128W, strain TEP1, stronger effect = lower value",1.01 (inactive)
same,normalized growth,"S. cerevisiae deletion strains, locus YNL153C, strain GIM3, stronger effect = lower value",0.987 (inactive) and 1.27 [resistant] (active)
same,normalized growth,"S. cerevisiae deletion strains, locus YNL175C, strain NOP13, stronger effect = lower value",0.992 (inactive)
same,normalized growth,"S. cerevisiae deletion strains, locus YNL197C, strain WHI3, stronger effect = lower value",1.02 (inactive)
same,normalized growth,"S. cerevisiae deletion strains, locus YNL224C, strain SQS1, stronger effect = lower value",0.994 (inactive)
same,normalized growth,"S. cerevisiae deletion strains, locus YNL233W, strain BNI4, stronger effect = lower value",1.02 (inactive)
same,normalized growth,"S. cerevisiae deletion strains, locus YNL250W, strain rad50, stronger effect = lower value",1.05 (inactive)
same,normalized growth,"S. cerevisiae deletion strains, locus YNL271C, strain bni1, stronger effect = lower value",1.04 (inactive)
same,normalized growth,"S. cerevisiae deletion strains, locus YNL298W, strain CLA4, stronger effect = lower value",1.05 (inactive)
same,normalized growth,"S. cerevisiae deletion strains, locus YNL307C, strain MCK1, stronger effect = lower value",1.05 (inactive)
same,normalized growth,"S. cerevisiae deletion strains, locus YNL322C, strain KRE1, stronger effect = lower value",1.01 (inactive) and 0.972 (inactive)
same,normalized growth,"S. cerevisiae deletion strains, locus YNR052C, strain pop2, stronger effect = lower value",1.03 (inactive)
same,normalized growth,"S. cerevisiae deletion strains, locus YOL006C, strain TOP1, stronger effect = lower value",0.997 (inactive)
same,normalized growth,"S. cerevisiae deletion strains, locus YOL012C, strain htz1",0.807 (inactive)
same,normalized growth,"S. cerevisiae deletion strains, locus YOL147C, strain pex11, stronger effect = lower value",1.02 (inactive)
same,normalized growth,"S. cerevisiae deletion strains, locus YOR061W, strain CKA2, stronger effect = lower value",1.01 (inactive)
same,normalized growth,"S. cerevisiae deletion strains, locus YOR069W, strain VPS5, stronger effect = lower value",0.997 (inactive)
same,normalized growth,"S. cerevisiae deletion strains, locus YOR083W, strain WHI5 (second series), stronger effect = lower value",1 (inactive)
same,normalized growth,"S. cerevisiae deletion strains, locus YOR136W, strain idh2, stronger effect = lower value",1.03 (inactive)
same,normalized growth,"S. cerevisiae deletion strains, locus YOR144C, strain elg1, stronger effect = lower value",1.03 (inactive)
same,normalized growth,"S. cerevisiae deletion strains, locus YOR184W, strain ser1, stronger effect = lower value",1.05 (inactive)
same,normalized growth,"S. cerevisiae deletion strains, locus YOR316C, strain cot1, stronger effect = lower value",1.03 (inactive)
same,normalized growth,"S. cerevisiae deletion strains, locus YPL055C, strain LGE1, stronger effect = lower value",1.03 (inactive) and 0.983 (inactive)
same,normalized growth,"S. cerevisiae deletion strains, locus YPL241C, strain CIN2, stronger effect = lower value",1.01 (inactive)
same,normalized growth,"S. cerevisiae deletion strains, locus YPR119W, strain clb2, stronger effect = lower value",1.02 (inactive)
same,normalized growth,"S. cerevisiae deletion strains, locus YPR141C, strain kar3, stronger effect = lower value",1.03 (inactive)
same,normalized growth,"S. cerevisiae deletion strains, locus YPR163C, strain tif3, stronger effect = lower value",1.03 (inactive)
same,normalized growth,"S. cerevisiae deletion strains, locus YPR167C, strain met16, stronger effect = lower value",1.03 (inactive)
same,normalized growth,"S. cerevisiae deletion strains, strain wtn01, stronger effect = lower value",1.01 (inactive)
same,normalized growth,"S. cerevisiae strains, strain wild type, stronger effect = lower value",1.01 (inactive)
